Several values for one entry are separate records, joined by “and”; a condition that tells them apart may be missing. Identical values can stand only once. A number with no mark means an inactive call. Records with an inconclusive call do not appear. Activity calls are given as the source filed them. Unless noted, calls follow the shape of the dose curve; as a rule, active = well fitted curve in either direction with a large enough effect (not every such curve was filed as active); inconclusive = small, poorly fitted or top-dose-only effect, or another doubt; inactive = flat fitted curve, though single readings scatter. Where only a bound is given, the exact number is not on record here.

The values that follow come from PubChem BioAssay (NCATS).

Assay [1] is described as follows: AP1 Signaling Pathway (AID 357).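 Also: ME-180 reporter cells stimulated with EGF at its EC50 level; % is scaled to controls: 0 for no effect and ±100 for the full control effect.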 The following applies: ME-180 AP-1-bla reporter, EGF-induced, beta-lactamase ratio, 5 h; at 7.69 µM (top of the series) unless noted. The procedure, abridged: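 First, ME-180 AP-1-bla cells were cultured overnight at 37 °C in low-serum Opti-MEM. Next, titrated compounds with EC50 EGF were incubated 5 hours. Finally, CCF4 was added for 2.5 hours and the 460/530 nm ratio recorded.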

Assay [2] addresses Cytochrome P450 1A2 (Homo sapiens) (UniProt P05177). The experiment in a line: p450-cyp1a2 (AID 410; calls by dose curve; also: potency is read from the fitted curve at half-maximal effect;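 as to activity change, negative = inhibition: -100% = full effect of reference inhibitor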). The procedure, abridged:
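20nM CYP1A2, 100uM Luciferin-ME (=Km), 100mM KPO4; cpd 10 min RT; +NADPH regen, 60 min RT; stop/detect 20 min; luminescence. Normalized to furafylline 57 uM = full inhibition.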

Assay [3] is described as follows: NFAT Signaling Pathway (AID 444).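 Also: carbachol stimulus at about its EC50 of 1 µM final; % is scaled to controls: 0 for no effect and ±100 for the full control effect.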 The following applies: Jurkat NFAT-bla M1, carbachol, beta-lactamase ratio, 5 h; at 7.69 µM (top of the series) unless noted. The gist of the method:
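Read-out: CCF4 FRET ratio (460 nm/530 nm) after 1 h RT dye loading, used for %activity and AC50 from titration series. Cells: Jurkat NFAT-β-lactamase/M1 line, treated with compound plus 1 uM carbachol for 5 h, 37 °C.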

A short description of assay [4]: Stat Signaling Pathway (AID 446).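 Also: ME-180 cervical cancer cells given 40 pM IL-6 alongside compound; SIE-controlled beta-lactamase reporter measured as 460/530 nm FRET emission ratio; % is scaled to controls: 0 for no effect and ±100 for the full control effect.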 The following applies: ME-180 (cervical carcinoma) SIE beta-lactamase reporter, IL-6 stimulated, 5 h; at 7.69 µM (top of the series) unless noted. The procedure, abridged: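 FRET read-out (405 nm excitation, 460/530 nm emission) of a beta-lactamase reporter under a STAT-inducible element in ME-180 cervical carcinoma cells. Cells with compound receive 40 pM IL-6 for 5 h. Values are normalised to AC90 stimulation and AC90 JAK-inhibitor controls.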

The target of assay [5] is Glucocorticoid receptor (Homo sapiens) (UniProt P04150). Briefly: GR-GFP Redistribution (AID 450;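 active = compounds whose dose series gives a full or clear partial fitted curve of increased nuclear translocation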; also: potency is read from the fitted curve at half-maximal effect). The following applies: U2OS GR-GFP nuclear translocation, laser cytometry, 2 h.
Chain of Glucocorticoid receptor (Homo sapiens) (P04150 whole entry, looked up, the tested form may be a part): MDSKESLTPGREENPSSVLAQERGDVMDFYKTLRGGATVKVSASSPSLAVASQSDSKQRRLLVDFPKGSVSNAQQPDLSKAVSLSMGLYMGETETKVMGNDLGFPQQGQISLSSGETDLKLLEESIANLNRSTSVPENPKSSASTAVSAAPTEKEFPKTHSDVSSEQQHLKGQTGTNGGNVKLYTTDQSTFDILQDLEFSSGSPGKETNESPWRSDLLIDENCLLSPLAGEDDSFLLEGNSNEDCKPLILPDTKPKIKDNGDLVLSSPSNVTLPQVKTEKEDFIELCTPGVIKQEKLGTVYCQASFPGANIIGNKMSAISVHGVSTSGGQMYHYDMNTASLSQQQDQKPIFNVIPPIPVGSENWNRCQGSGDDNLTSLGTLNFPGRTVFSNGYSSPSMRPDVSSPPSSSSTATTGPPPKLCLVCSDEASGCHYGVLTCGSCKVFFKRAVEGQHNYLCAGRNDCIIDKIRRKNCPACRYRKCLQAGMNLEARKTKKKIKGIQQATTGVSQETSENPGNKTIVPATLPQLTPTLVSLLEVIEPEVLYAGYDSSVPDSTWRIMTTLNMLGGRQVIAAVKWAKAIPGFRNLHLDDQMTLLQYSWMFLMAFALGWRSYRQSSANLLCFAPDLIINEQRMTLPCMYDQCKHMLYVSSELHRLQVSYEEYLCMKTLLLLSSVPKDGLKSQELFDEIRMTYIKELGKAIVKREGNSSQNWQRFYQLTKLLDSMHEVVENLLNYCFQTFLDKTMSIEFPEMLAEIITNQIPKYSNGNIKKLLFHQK
For assay [6], the target named is Mitogen-activated protein kinase 10 (Mus musculus) (UniProt Q61831). The experiment in a line: JNK3 AlphaScreen Assay (AID 530).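 Also: kinase came from lysate of stimulated human HepG2 cells; signal reports phosphorylation of biotinylated GST-cJun 1-79 at Ser73 with 10 µM ATP; % is scaled to controls: 0 for no effect and ±100 for the full control effect.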 The procedure, abridged:
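Kinase buffer: 20 mM Tris-HCl pH 7.6, 10 mM MgCl2, 1 mM DTT, 0.1 mM Na3VO4, 0.01% Tween-20; ATP 10 uM. Substrate biotin-GST-cJun(1-79), enzyme from activated HepG2 lysates. Detection by Ser73 phospho-antibody AlphaScreen.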
On the technique in general: Alpha assays give light when donor and acceptor beads are brought close together.

The target of assay [7] is 3',5'-cyclic-AMP phosphodiesterase 4B (Homo sapiens) (UniProt Q07343). The experiment in a line: qHTS Assay for Inhibitors of PDE-IV (AID 607; active = well fitted activation curve with a large enough effect in the main read-out, with a control signal flat, not every such curve was filed as active; also: % of control where 0% means no effect). The gist of the method:
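Cell-based read-out of cAMP via a modified cyclic nucleotide-gated channel and membrane potential dye (535/590 nm) in HEK293 cells expressing PDE4 endogenously. Compounds tested up to 22.9 uM final; 100 uM RO 20-1724 reference.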

Assay [8] concerns the target Guanine nucleotide-binding protein G(i) subunit alpha-1 (Homo sapiens) (UniProt P63096). Briefly: qHTS Assay for Inhibitors of RGS12 GoLoco Motif Activity (Green Fluorophore) (AID 879; active = well fitted curve in the direction sought with a large enough effect; an effect the other way counts as inactive or inconclusive;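 also: 0% = labeled peptide with Gαi1 and full inhibition = labeled peptide alone without protein; negative values mean loss of peptide binding seen as reduced polarization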). The gist of the method:
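A drop in FITC polarization marked displacement of the FITC-tagged RGS12 GoLoco peptide (10 nM) from Gαi1 (50 nM). Compounds were incubated 10 min at room temperature in Tris pH 7.5 buffer containing 150 mM NaCl, 0.1 mM GDP and 0.05% NP40; unlabeled peptide titration served as control.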
For orientation: Quantitative high-throughput screening tests each substance at several concentrations.

The target in assay [9] is Cytochrome P450 3A4 (Homo sapiens) (UniProt P08684). The experiment in a line: qHTS Assay for Activators of Cytochrome P450 3A4 (AID 885; active = well fitted curve in the direction sought with a large enough effect; an effect the other way counts as inactive or inconclusive; also: nearly all actives have a fitted effect of over 65% in size). The gist of the method: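 Luminescent readout of luciferin formed from 25 uM Luciferin-PPXE (KM level) by 20 nM CYP3A4 in 200 mM KPO4, with 60 min NADPH-driven reaction at room temperature after 10 min compound exposure. Ketoconazole (57 uM) defined 100% inhibition.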
Chain of Cytochrome P450 3A4 (Homo sapiens) (P08684 whole entry, looked up): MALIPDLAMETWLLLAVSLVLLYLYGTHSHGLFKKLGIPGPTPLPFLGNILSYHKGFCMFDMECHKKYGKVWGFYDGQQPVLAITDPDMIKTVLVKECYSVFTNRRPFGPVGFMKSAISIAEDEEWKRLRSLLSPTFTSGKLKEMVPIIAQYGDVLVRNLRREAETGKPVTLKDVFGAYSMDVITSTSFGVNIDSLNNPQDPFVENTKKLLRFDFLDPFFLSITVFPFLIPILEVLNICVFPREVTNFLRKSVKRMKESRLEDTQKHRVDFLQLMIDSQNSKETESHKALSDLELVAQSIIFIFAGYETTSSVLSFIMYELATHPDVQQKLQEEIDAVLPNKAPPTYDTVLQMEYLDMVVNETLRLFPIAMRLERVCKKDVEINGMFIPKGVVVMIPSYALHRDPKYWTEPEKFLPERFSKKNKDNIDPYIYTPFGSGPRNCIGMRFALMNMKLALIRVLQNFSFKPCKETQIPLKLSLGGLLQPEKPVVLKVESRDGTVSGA

A short description of assay [10]: qHTS Assay for Identification of Small Molecule Agonists for Thrombopoietin (TPO) Signaling Pathway (AID 917; active = well fitted curve in the direction sought with a large enough effect; an effect the other way counts as inactive or inconclusive; also: % is scaled to controls: 0 for no effect and ±100 for the full control effect). The gist of the method:
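Stimulation at the TPO EC50 (26 pM final) was used to detect activators. Ba/F3 mouse cells bearing human TPO receptor and a luciferase reporter under the Glycoprotein IIb promoter were exposed to compounds for 24 hrs at 37 C.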

The target of assay [11] is Muscarinic acetylcholine receptor M1 (Rattus norvegicus) (UniProt P08482). Briefly: qHTS Assay for Antagonists of Acetylcholine Muscarinic M1 Receptor: Measurement of IP-One Response (AID 944; active = well fitted curve in the direction sought with a large enough effect; an effect the other way counts as inactive or inconclusive; also: nearly all actives have a fitted effect of over 75% in size). The gist of the method: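 Read-out: HTRF competition between d2-IP1 and Eu-cryptate anti-IP1 antibody, emission 620 and 665 nm. Stimulus was carbachol, EC80 (200 nM), for 30 min in M1-CHO cells (rat receptor), after 10 min compound pre-treatment.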
Chain of Muscarinic acetylcholine receptor M1 (Rattus norvegicus) (P08482 whole entry, looked up): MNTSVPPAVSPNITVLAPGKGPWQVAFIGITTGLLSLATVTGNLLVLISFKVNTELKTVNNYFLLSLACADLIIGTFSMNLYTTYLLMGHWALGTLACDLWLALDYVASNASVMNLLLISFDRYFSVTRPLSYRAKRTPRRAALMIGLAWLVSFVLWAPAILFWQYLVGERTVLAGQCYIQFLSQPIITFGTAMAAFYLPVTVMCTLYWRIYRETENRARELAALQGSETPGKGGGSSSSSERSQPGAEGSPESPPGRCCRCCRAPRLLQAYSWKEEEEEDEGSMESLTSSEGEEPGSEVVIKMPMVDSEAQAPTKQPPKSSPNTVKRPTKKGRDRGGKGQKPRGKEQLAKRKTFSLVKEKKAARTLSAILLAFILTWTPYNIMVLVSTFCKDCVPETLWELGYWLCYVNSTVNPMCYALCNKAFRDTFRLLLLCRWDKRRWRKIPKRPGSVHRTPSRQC

For assay [12], the target named is Pyruvate kinase (Leishmania mexicana) (UniProt Q27686). The experiment in a line: qHTS Validation Assay for Inhibitors of Leishmania Mexicana Pyruvate Kinase (AID 945; active = well fitted curve in the direction sought with a large enough effect; an effect the other way counts as inactive or inconclusive;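 also: 0% = DMSO only neutral control wells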). The gist of the method: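 Eight-point qHTS titrations; enzyme 0.2 nM LmPYK (E451W mutant); substrates 0.5 mM PEP, 0.1 mM ADP; 7 mM MgCl2; 1 h room temperature; PKLight luminescence normalized to neutral control.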
Chain of Pyruvate kinase (Leishmania mexicana) (Q27686 2-499 E452W): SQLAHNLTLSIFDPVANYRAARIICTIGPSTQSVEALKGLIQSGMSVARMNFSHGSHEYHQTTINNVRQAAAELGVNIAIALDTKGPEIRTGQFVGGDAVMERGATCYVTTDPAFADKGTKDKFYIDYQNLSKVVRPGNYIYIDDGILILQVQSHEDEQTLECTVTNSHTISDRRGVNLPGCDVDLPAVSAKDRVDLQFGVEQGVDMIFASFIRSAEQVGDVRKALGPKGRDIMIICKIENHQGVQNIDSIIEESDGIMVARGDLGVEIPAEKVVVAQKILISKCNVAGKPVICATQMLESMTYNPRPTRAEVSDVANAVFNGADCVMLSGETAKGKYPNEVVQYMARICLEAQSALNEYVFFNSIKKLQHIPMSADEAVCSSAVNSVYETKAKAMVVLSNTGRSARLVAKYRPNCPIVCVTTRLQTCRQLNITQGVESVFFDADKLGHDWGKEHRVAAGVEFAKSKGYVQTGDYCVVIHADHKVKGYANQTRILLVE

The target of assay [13] is Pyruvate kinase PKM (Homo sapiens) (UniProt P14618). Briefly: qHTS Assay for Activators of Human Muscle Pyruvate Kinase (AID 954; active = well fitted curve in the direction sought with a large enough effect, not every such curve was filed as active;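 also: 0% = uninhibited enzyme and -100% = no enzyme or full thiadiazolimine inhibition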). The gist of the method: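 ATP production by PKM2 detected via luciferase luminescence after 1 h room-temperature reaction (0.1 nM enzyme, PEP at Km 0.5 mM, ADP 0.1 mM, pH 7.2 imidazole buffer). Inhibition scaled to no-enzyme control; activation referenced to 0.3 nM enzyme wells.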

The target in assay [14] is Alpha-galactosidase (Coffea arabica) (UniProt Q42656). The experiment in a line: Counterscreen for Glucocerebrosidase Inhibitors: qHTS Assay for Coffee Bean alpha-Galactosidase at pH 4.5 (AID 957; active = well fitted curve in the direction sought with a large enough effect; an effect the other way counts as inactive or inconclusive;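 also: plate controls were enzyme alone for no effect and no enzyme for full effect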). The gist of the method: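 Fluorogenic read-out: 4-methylumbelliferone at Ex 365/Em 440 nm after NaOH/glycine stop (pH 10). Enzyme 2 nM, 4-MU-alpha-galactoside 80 uM, citrate buffer pH 4.5, 20 min RT; normalized to no-enzyme and enzyme controls.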
Chain of Alpha-galactosidase (Coffea arabica) (Q42656 whole entry, looked up): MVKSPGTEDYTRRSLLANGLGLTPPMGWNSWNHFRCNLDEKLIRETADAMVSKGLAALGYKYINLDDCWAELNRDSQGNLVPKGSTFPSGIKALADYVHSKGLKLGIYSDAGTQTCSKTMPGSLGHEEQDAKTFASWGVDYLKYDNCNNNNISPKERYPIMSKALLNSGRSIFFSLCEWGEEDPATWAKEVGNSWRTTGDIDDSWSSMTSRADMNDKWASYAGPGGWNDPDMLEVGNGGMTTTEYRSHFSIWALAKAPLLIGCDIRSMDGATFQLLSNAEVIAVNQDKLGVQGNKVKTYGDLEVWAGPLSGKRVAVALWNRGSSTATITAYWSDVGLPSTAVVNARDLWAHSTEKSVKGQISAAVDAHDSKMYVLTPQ

Assay [15] addresses Alpha-galactosidase A (Homo sapiens) (UniProt P06280). Briefly: Counterscreen for Glucocerebrosidase Inhibitors: qHTS Assay for Human alpha-Galactosidase at pH 4.5 (AID 992; active = well fitted curve in the direction sought with a large enough effect; an effect the other way counts as inactive or inconclusive; also: 0% is about no effect). The gist of the method:
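Fluorogenic 1536-well qHTS at pH 4.5 (citrate, Tween-20): 2 nM enzyme, 80 uM 4-MU-alpha-galactoside, 20 min room temperature, NaOH/glycine stop. Titration 0.7 nM to 77 uM, data normalized to no-enzyme and full-activity controls, Hill-fitted AC50.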

Assay [16] addresses alpha-glucosidase (Oryza sativa, rice) (UniProt Q653V4). The experiment in a line: Counterscreen for Glucocerebrosidase Inhibitors: qHTS Assay for Rice alpha-Glucosidase at pH 5.0 (AID 997; active = well fitted curve in the direction sought with a large enough effect; an effect the other way counts as inactive or inconclusive;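 also: 0% = full activity with enzyme and -100% = basal without enzyme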). The procedure, abridged: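 Endpoint fluorogenic assay at pH 5.0: compounds (0.7 nM to 77 uM) titrated against 4 nM rice enzyme and 400 uM 4-MU-alpha-glucoside for 20 min at room temperature; NaOH/glycine stop, read ex 365/em 440 nm, Hill-fitted AC50.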
A general note: A counterscreen serves to expose hits that act by an unwanted route or on another target.

For assay [17], the target named is Alpha-galactosidase (Coffea arabica) (UniProt Q42656). The experiment in a line: Counterscreen for Glucocerebrosidase Inhibitors: qHTS Assay for Coffee Bean alpha-Galactosidase at pH 5.9 (AID 998; active = well fitted curve in the direction sought with a large enough effect; an effect the other way counts as inactive or inconclusive;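 also: plate controls were uninhibited enzyme for no effect and no-enzyme basal signal for full effect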). The gist of the method: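 Fluorogenic 4-MU substrate hydrolysis, 80 uM substrate and 2 nM coffee bean alpha-galactosidase, pH 5.9 citrate buffer, 20 min at room temperature, then NaOH/glycine stop. Titration 0.7 nM–77 uM, normalized to no-enzyme and enzyme controls, AC50 via Hill equation.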

For assay [18], the target named is Glucocorticoid receptor (Homo sapiens) (UniProt P04150). Briefly: GR-EFC Redistribution (AID 451; calls by dose curve; also: potency is read from the fitted curve at half-maximal effect). The following applies: CHO-K1 GR-EFC translocation, beta-gal luminescence, 2 h. The gist of the method:
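Translocation of GR-ED fusion to nuclear EA restores b-gal, read by luminescence after 1 h room-temperature detection. Engineered CHO-K1 biosensor cells, 1,000/well, exposed 2 h at 37 C to titrations up to 46 uM final.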

Chain of 3',5'-cyclic-AMP phosphodiesterase 4B (Homo sapiens) (Q07343 whole entry, looked up): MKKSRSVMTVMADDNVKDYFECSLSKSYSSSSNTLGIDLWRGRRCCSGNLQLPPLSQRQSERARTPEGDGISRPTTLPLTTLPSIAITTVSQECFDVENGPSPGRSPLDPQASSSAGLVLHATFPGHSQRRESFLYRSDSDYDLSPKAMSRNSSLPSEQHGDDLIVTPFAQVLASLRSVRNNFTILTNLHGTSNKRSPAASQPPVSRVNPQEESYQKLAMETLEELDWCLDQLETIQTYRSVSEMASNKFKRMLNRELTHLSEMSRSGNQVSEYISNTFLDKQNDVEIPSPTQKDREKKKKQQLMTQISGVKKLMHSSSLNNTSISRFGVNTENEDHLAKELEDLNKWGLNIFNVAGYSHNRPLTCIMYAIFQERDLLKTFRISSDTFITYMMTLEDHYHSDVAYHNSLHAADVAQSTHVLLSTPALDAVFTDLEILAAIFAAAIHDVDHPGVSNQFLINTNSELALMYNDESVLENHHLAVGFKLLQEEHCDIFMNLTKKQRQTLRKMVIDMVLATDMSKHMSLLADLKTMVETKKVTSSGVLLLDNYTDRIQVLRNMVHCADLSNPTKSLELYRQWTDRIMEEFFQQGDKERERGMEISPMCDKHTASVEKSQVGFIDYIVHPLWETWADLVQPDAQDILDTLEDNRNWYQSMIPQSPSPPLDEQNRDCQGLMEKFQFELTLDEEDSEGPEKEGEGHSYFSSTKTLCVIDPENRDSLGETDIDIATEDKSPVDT
Chain of Cytochrome P450 1A2 (Homo sapiens) (P05177 whole entry, looked up): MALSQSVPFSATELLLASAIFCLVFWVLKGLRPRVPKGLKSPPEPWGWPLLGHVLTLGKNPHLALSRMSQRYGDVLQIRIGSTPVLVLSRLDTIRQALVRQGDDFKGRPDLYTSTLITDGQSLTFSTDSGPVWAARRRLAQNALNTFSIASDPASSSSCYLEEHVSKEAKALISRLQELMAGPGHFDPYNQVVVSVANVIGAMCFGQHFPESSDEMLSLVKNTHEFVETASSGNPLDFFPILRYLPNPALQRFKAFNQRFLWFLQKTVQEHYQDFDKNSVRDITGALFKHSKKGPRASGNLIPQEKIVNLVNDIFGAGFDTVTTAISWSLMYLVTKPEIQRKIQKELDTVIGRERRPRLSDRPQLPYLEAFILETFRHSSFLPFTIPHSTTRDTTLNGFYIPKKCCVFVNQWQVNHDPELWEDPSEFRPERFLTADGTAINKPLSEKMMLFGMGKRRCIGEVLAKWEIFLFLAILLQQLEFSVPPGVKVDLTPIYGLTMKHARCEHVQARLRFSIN
Chain of Alpha-galactosidase A (Homo sapiens) (P06280 whole entry, looked up): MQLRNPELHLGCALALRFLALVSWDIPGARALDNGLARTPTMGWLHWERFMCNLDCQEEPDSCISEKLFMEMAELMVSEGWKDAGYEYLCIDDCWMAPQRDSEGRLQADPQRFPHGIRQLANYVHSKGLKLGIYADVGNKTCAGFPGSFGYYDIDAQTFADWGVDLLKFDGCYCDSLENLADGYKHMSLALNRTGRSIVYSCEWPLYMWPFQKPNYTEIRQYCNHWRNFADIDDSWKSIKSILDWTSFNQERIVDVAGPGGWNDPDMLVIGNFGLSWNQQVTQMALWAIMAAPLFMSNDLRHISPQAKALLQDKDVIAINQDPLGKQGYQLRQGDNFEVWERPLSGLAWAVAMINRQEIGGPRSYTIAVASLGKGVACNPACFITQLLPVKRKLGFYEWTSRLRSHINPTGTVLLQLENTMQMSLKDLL
Chain of Guanine nucleotide-binding protein G(i) subunit alpha-1 (Homo sapiens) (P63096 whole entry, looked up): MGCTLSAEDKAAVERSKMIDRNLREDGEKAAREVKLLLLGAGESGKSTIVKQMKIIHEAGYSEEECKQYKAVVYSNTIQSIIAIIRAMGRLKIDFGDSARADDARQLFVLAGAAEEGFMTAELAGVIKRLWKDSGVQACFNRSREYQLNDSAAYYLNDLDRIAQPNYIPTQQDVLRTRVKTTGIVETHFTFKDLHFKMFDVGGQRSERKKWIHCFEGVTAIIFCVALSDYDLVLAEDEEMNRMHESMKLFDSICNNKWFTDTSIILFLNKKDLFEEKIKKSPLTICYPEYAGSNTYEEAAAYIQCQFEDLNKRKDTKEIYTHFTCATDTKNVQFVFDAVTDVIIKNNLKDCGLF

As for `C[C@@]12CC[C@H]3[C@@H](CC[C@@H]4C[C@H](O)CC[C@]43C)[C@H]1CC[C@H]2O`, the activity change, negative = inhibition was -12.3% [at 38 µM] in assay [1] and 6.96% [at 38 µM] in assay [3]. The Potency in assay [2] was 15.8 µM (active); in assay [5], above 46 µM. Further, in [4], the activity, negative = inhibition was 24.5% [at 38 µM]. In addition, the Potency entry in [6], in assay [9] and in [11] was “inactive” each time. The call in [7], in assay [8], in assay [10], in assay [12], in assay [13] and in [14] was inactive. The outcome in assay [15], in assay [16] and in assay [17] was inactive.

For `N=C(N)SCc1ccc(Cl)c2ccccc12` (tested in a mixture with another compound), the activity change, negative = inhibition is 6.29% and 5.72% in assay [1]; -1.16% in assay [3]; 3.26% [at 11.4 µM] and 4.92% [at 11.4 µM] in assay [6]. In addition, the Potency in assay [2] is 251 nM (active) and 158 nM (active). For the same molecule, the activity, negative = inhibition in assay [4] is -8.84% and -10.7%. Also, the molecule was called inactive in assay [7].

For `C[C@]12CC[C@H](O)CC1=CC[C@@H]1[C@H]2CC[C@]2(C)C(=O)CC[C@H]12`, the values for the activity change, negative = inhibition in assay [1] and in assay [3] were 1.1% [at 38 µM] and 2.55% [at 38 µM], respectively. The Potency entry in assay [2] and in assay [11] was “inactive” in each case. The activity, negative = inhibition in assay [4] was 3.87% [at 38 µM]. The Potency in assay [5] was above 46 µM. Also, the molecule was classed as inactive in [7], in [8], in assay [10], in assay [12], in [13] and in [14]. The call in assay [15], in [16] and in assay [17] was inactive.

On to `O=C(O)[C@H]1C2c3ccccc3C(c3ccccc32)[C@@H]1C(=O)NCC1CC1`, for which the figures for the activity change, negative = inhibition in assay [1], in [3] and in assay [6] were 1.37%, -3.96% and 2.32% [at 11.4 µM], respectively. Also, the activity, negative = inhibition in assay [4] is 26.5%. For the same molecule, the Potency in assay [5] is above 46 µM; in [18], above 9.22 µM. Further, the molecule was classed as inactive in assay [7].

Regarding `O=[N+]([O-])c1cc(Cl)c(Cl)cc1Cl`, the Potency result in assay [6] was “inactive”.

In the case of `NC1CCC(CC2CCC(N)CC2)CC1` (stereo not given), in [6], the Potency result is “inactive”.

Consider `O=C(O)CCl`, for which the Potency result in [6] is “inactive”.

With `Cc1ccc(N=C=O)cc1N=C=O`, the Potency result in assay [6] and in assay [9] was “inactive” throughout.
